According to PubChem BioAssay (NCATS):
Records with an inconclusive call do not appear. Entries that show only a call come without a potency. Calls of active or inactive are those of the source. Calls come from the whole dose curve; as a rule, active = well fitted cell-killing curve with a large enough effect; inconclusive = small, poorly fitted or top-dose-only effect; inactive = flat fitted curve, though single readings scatter.

Experiment: Cell Viability - H-4-II-E (AID 543); note: nearly all actives have a fitted effect of over 35% in size
Conditions: H-4-II-E rat hepatoma viability; series mostly up to 92.2 µM
Procedure, shortened: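 CellTiter-Glo luminescence (intracellular ATP) measured after 40 h compound exposure at 37 °C in H-4-II-E rat hepatoma cells seeded at 1500/well. Values are AC50s fitted with the standard Hill equation.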
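Note: cells exposed to compound for 40 hours.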

SMILES | Potency
Nc1ccccc1S(=O)(=O)O | inactive
c1ccsc1 | inactive
FC(F)(F)c1ccccc1Cl | inactive
O=C1NC(=O)c2cc([N+](=O)[O-])ccc21 | inactive
Cc1c(C(=O)O)cccc1[N+](=O)[O-] | inactive
C[C@@H]1O[C@@H](O[C@@H]2[C@@H](O)[C@H](OCCc3ccc(O)c(O)c3)O[C@H](CO[C@@H]3O[C@H](CO)[C@@H](O)[C@H](O)[C@H]3O)[C@H]2OC(=O)/C=C/c2ccc(O)c(O)c2)[C@H](O)[C@H](O)[C@H]1O | inactive
O=Cc1ccc(C(=O)O)cc1 | inactive
NC(=O)CCCCC(N)=O | inactive
CCc1ccccc1 | inactive
CCNc1ccccc1 | inactive
C=Cc1ccc(C=C)cc1 | inactive
Cc1ccccc1C(N)=O | inactive
CCCCC(=O)N(C)C | inactive
CC#N | inactive
CC(=O)CCc1ccccc1 | inactive
C=C(C)C1CC=C(C)C(OC(C)=O)C1 (stereo not given) | inactive
Nc1cccc2c(=O)[nH][nH]c(=O)c12 | inactive
CC(=O)c1cc(C)oc1C | inactive
C=CCOC(=O)COCCC(C)C | inactive
C=CCOC(=O)CCCCCCCC | inactive

SMILES | Potency
NC(=S)NNC(N)=S | inactive
CSCCC=O | inactive
CCC(C)O (stereo not given) | inactive
CCCC(C)CO (stereo not given) | inactive
CCC(=O)/C=C/C1C(C)=CCCC1(C)C (stereo not given) | inactive
C=CCCCCCC | inactive
CC(C)=CCl | inactive
Nc1ccc([N+](=O)[O-])c(N)c1 | inactive
CC(=O)Nc1ccccc1C | inactive
CCCCCCCCN | inactive
CC(CCl)OC(C)CCl (stereo not given) | inactive
O=[N+]([O-])c1ccccc1CCO | inactive
Cc1cc(C)cc(O)c1 | inactive
Cc1ccc(C#N)cc1 | inactive
[O-]/[N+](=N\O)c1ccccc1 | inactive
CC(=O)Nc1cccc(N)c1 | inactive
CCCCC(CC)CO (stereo not given) | inactive
CC(=O)c1ccccc1[N+](=O)[O-] | inactive
Nc1cc(Cl)c([N+](=O)[O-])cc1O | inactive
O=C(O[C@@H](C(=O)O)[C@@H](OC(=O)c1ccccc1)C(=O)O)c1ccccc1 | inactive

Experiment: Cell Viability - SH-SY5Y (AID 544); note: nearly all actives have a fitted effect of over 55% in size
Conditions: SH-SY5Y neuroblastoma cell viability; viability change, negative = cytotoxic: at 92.2 µM (top of the series)
Procedure, shortened: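 Cytotoxicity measured via ATP-dependent luciferase luminescence (CellTiter-Glo) following 40 h, 37 °C exposure of 1500 SH-SY5Y cells per well. Concentration-response data were fitted with the standard Hill equation to give AC50.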

SMILES | Potency
Nc1ccccc1S(=O)(=O)O | inactive
c1ccsc1 | inactive
FC(F)(F)c1ccccc1Cl | inactive
O=C1NC(=O)c2cc([N+](=O)[O-])ccc21 | inactive
Cc1c(C(=O)O)cccc1[N+](=O)[O-] | inactive
C[C@@H]1O[C@@H](O[C@@H]2[C@@H](O)[C@H](OCCc3ccc(O)c(O)c3)O[C@H](CO[C@@H]3O[C@H](CO)[C@@H](O)[C@H](O)[C@H]3O)[C@H]2OC(=O)/C=C/c2ccc(O)c(O)c2)[C@H](O)[C@H](O)[C@H]1O | inactive
O=Cc1ccc(C(=O)O)cc1 | inactive
NC(=O)CCCCC(N)=O | inactive
CCc1ccccc1 | inactive
CCNc1ccccc1 | inactive
C=Cc1ccc(C=C)cc1 | inactive
Cc1ccccc1C(N)=O | inactive
CCCCC(=O)N(C)C | inactive
CC#N | inactive
CC(=O)CCc1ccccc1 | inactive
C=C(C)C1CC=C(C)C(OC(C)=O)C1 (stereo not given) | inactive
Nc1cccc2c(=O)[nH][nH]c(=O)c12 | inactive
CC(=O)c1cc(C)oc1C | inactive
C=CCOC(=O)COCCC(C)C | inactive
C=CCOC(=O)CCCCCCCC | inactive

SMILES | Potency
NC(=S)NNC(N)=S | inactive
CSCCC=O | inactive
CCC(C)O (stereo not given) | inactive
CCCC(C)CO (stereo not given) | inactive
CCC(=O)/C=C/C1C(C)=CCCC1(C)C (stereo not given) | inactive
C=CCCCCCC | inactive
CC(C)=CCl | inactive
Nc1ccc([N+](=O)[O-])c(N)c1 | inactive
CC(=O)Nc1ccccc1C | inactive
CCCCCCCCN | inactive
CC(CCl)OC(C)CCl (stereo not given) | inactive
O=[N+]([O-])c1ccccc1CCO | inactive
Cc1cc(C)cc(O)c1 | inactive
Cc1ccc(C#N)cc1 | inactive
[O-]/[N+](=N\O)c1ccccc1 | inactive
CC(=O)Nc1cccc(N)c1 | inactive
CCCCC(CC)CO (stereo not given) | inactive
CC(=O)c1ccccc1[N+](=O)[O-] | inactive
Nc1cc(Cl)c([N+](=O)[O-])cc1O | inactive
O=C(O[C@@H](C(=O)O)[C@@H](OC(=O)c1ccccc1)C(=O)O)c1ccccc1 | inactive

Experiment: Cell Viability - Renal Proximal Tubule (AID 545); note: nearly all actives have a fitted effect of over 40% in size
Conditions: renal proximal tubule cells viability, primary cells of rat origin; series mostly up to 91.7 µM
Procedure, shortened: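 Primary rat renal proximal tubule cells (1000/well) were treated with compounds for 40 hr at 37 °C in complete medium. Intracellular ATP was measured by CellTiter-Glo luminescence, and AC50 values came from Hill-equation fits of concentration-response data.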

SMILES | Potency
Nc1ccccc1S(=O)(=O)O | inactive
c1ccsc1 | inactive
FC(F)(F)c1ccccc1Cl | inactive
O=C1NC(=O)c2cc([N+](=O)[O-])ccc21 | inactive
Cc1c(C(=O)O)cccc1[N+](=O)[O-] | inactive
C[C@@H]1O[C@@H](O[C@@H]2[C@@H](O)[C@H](OCCc3ccc(O)c(O)c3)O[C@H](CO[C@@H]3O[C@H](CO)[C@@H](O)[C@H](O)[C@H]3O)[C@H]2OC(=O)/C=C/c2ccc(O)c(O)c2)[C@H](O)[C@H](O)[C@H]1O | inactive
O=Cc1ccc(C(=O)O)cc1 | inactive
NC(=O)CCCCC(N)=O | inactive
CCc1ccccc1 | inactive
CCNc1ccccc1 | inactive
C=Cc1ccc(C=C)cc1 | inactive
Cc1ccccc1C(N)=O | inactive
CCCCC(=O)N(C)C | inactive
CC#N | inactive
CC(=O)CCc1ccccc1 | inactive
C=C(C)C1CC=C(C)C(OC(C)=O)C1 (stereo not given) | inactive
Nc1cccc2c(=O)[nH][nH]c(=O)c12 | inactive
CC(=O)c1cc(C)oc1C | inactive
C=CCOC(=O)COCCC(C)C | inactive
C=CCOC(=O)CCCCCCCC | inactive

SMILES | Potency
NC(=S)NNC(N)=S | inactive
CSCCC=O | inactive
CCC(C)O (stereo not given) | inactive
CCCC(C)CO (stereo not given) | inactive
CCC(=O)/C=C/C1C(C)=CCCC1(C)C (stereo not given) | inactive
C=CCCCCCC | inactive
CC(C)=CCl | inactive
Nc1ccc([N+](=O)[O-])c(N)c1 | inactive
CC(=O)Nc1ccccc1C | inactive
CCCCCCCCN | inactive
CC(CCl)OC(C)CCl (stereo not given) | inactive
O=[N+]([O-])c1ccccc1CCO | inactive
Cc1cc(C)cc(O)c1 | inactive
Cc1ccc(C#N)cc1 | inactive
[O-]/[N+](=N\O)c1ccccc1 | inactive
CC(=O)Nc1cccc(N)c1 | inactive
CCCCC(CC)CO (stereo not given) | inactive
CC(=O)c1ccccc1[N+](=O)[O-] | inactive
Nc1cc(Cl)c([N+](=O)[O-])cc1O | inactive
O=C(O[C@@H](C(=O)O)[C@@H](OC(=O)c1ccccc1)C(=O)O)c1ccccc1 | inactive
